Mcl1 Bid PPI – Mcl-1/Bid interaction inhibition; Q07820; TR-FRET Mcl-1/Bid-Dy647 peptide binding, 1536-well; inhibition, % at 21.7 µM; 220,000 tested, 0.97% active; AID 1021;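 active = compounds that cut the binding signal by more than half at the single screening dose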;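 note: His-tagged Mcl-1 with europium anti-His antibody binding Bid BH3 peptide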
Target sequence (Q07820 whole entry, looked up): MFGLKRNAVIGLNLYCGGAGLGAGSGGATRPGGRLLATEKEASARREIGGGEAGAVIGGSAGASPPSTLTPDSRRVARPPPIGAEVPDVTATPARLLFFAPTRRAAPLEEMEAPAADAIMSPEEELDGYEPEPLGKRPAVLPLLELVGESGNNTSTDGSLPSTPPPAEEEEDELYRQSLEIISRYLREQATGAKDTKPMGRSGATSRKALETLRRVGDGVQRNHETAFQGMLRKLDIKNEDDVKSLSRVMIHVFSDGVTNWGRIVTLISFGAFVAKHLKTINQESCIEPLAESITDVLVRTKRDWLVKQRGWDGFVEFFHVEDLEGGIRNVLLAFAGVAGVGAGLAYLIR
Mcl1 Noxa PPI – disrupts binding of human Mcl-1 to Noxa peptide; inhibition, % at 21.7 µM; TR-FRET Mcl-1/Noxa peptide binding, 2 h; Q07820; 220,000 tested, 1.5% active; AID 1022;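 active = compounds that cut the protein-peptide binding signal by more than 50% relative to plate controls in a single-dose test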;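 note: His-tagged Mcl-1 with rhodamine Noxa BH3 peptide and terbium anti-His antibody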
Mcl-1 Bim block – inhibitors of Bim-Mcl-1 interaction, human | Bead-based flow cytometry, Bim peptide-Mcl-1 binding | inhibition, % at 10 µM | 190,000 tested, 0.1% active; in the data active = inhibition above about 40%
L929 necroptosis – L929 zVAD cell death inhibition; L929 zVAD necroptosis rescue, ATP luminescence, 24 h; with zVAD 60 µM; viability rescue, % at 10 µM; 220,000 tested, 0.38% active; AID 1377;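 active = activation, scaled between plate controls, above about 75%, limit read from the data; inactive = activation under that limit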
TNF death inh – inhibitors of TNF-alpha induced necroptosis in Jurkat FADD-/- cells | Jurkat FADD-/- TNF necroptosis rescue, ATP luminescence, 24 h; 0 = TNF only, 100 = no-TNF cells | activation (protection from cell death), % at 10 µM | 220,000 tested, 0.068% active;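 active = activation, meaning protection from cell death, of at least 50% relative to plate controls; inactive = activation below 50%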;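 note: necroptosis triggered by 40 ng/mL TNF-alpha added together with compound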
m-calpain inh – inhibitors of pig calpain II; purified calpain II, fluorogenic peptide substrate, 30 min; 220,000 tested, 0.37% active; AID 1236; inhibition, % at 16 µM;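 active = inhibition above about 50%, limit read from the data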
Of the large screens only hits and unclear results are named; the others gave an inactive call. Compounds with a hit are over-represented: about 2.8% of the library has one in this group of screens.

Nc1ccc(-c2nc3cc([N+](=O)[O-])ccc3o2)cc1	Mcl1 Noxa PPI 79.7 (no result: Mcl-1 Bim block)
CS(=O)(=O)c1ccc2nc(NC(=O)c3ccc(NS(=O)(=O)c4ccc(F)c(F)c4)cc3)sc2c1	Mcl1 Bid PPI 63.5 (no result: Mcl-1 Bim block)
COc1cc(C(=O)Nc2ccc(N(C)C)cc2)cc(OC)c1OC	Mcl1 Noxa PPI 77.6
C=CCOc1c2ccc(C(=O)NCc3ccccc3OC)cc2nn1C	Mcl1 Bid PPI 64
COc1cccc(CC(NC(C)=O)C(=O)NC2CCN(S(=O)(=O)c3ccc4ccccc4c3)CC2)c1 (centres undefined)	none
Cc1ccc(/C=N/n2c(-c3cccnc3)n[nH]c2=S)s1	Mcl1 Noxa PPI 51.0
COc1cccc(/C=N/n2c(N)c(S(=O)(=O)c3cccs3)c3nc4ccccc4nc32)c1	none
CCCCCCCOC(=O)C1=C(C)Nc2ncnn2C1c1cccs1 (centres undefined)	none
COc1ccc(O)c(/C=N/NC(=S)Nc2cccc(S(=O)(=O)N(C)C)c2)c1	none
COc1ccc(C(C)=O)cc1CSCCC#N	none
O=C(Nc1ccc2c(c1)S(=O)(=O)N=C1CCCCCN12)c1ccccc1Cl	none
COc1ccc(-c2ocnc2C(=O)N2CCN(C(c3ccccc3)c3ccccc3)CC2)cc1	none
O=C(CC1NCCNC1=O)Nc1cccc([N+](=O)[O-])c1 (centres undefined)	Mcl-1 Bim block 58
O=C(Cc1ccccc1)NC(NC(=S)Nc1cc(Cl)ccc1Cl)C(Cl)(Cl)Cl (centres undefined)	m-calpain inh 50.6
CC1=C(C(=O)N2CCOCC2)C(c2ccc(C)cc2)NC(=S)N1 (centres undefined)	none
COc1ccccc1C(=O)NC(=S)NNC(=O)c1sc2ccccc2c1Cl	Mcl1 Bid PPI 73.4
COc1cc(/C=N/NC(=O)Cc2csc(N3CCOCC3)n2)cc(OC)c1O	Mcl1 Noxa PPI 58
CC1C/C(=C/c2ccco2)C(=O)/C(=C/c2ccco2)C1 (centres undefined)	Mcl1 Noxa PPI 52.8
N#Cc1c(-c2ccccc2)cc(-c2ccco2)c(C#N)c1N	Mcl1 Noxa PPI 74
Cc1nc2scc(-c3ccccc3)c2c(=O)n1N=C1C=CC(=O)C=C1	Mcl1 Noxa PPI 63.2
CC(C)(C)C(=O)CSc1nnc(Nc2ccccc2)s1	none
COC(=O)c1ccc(Oc2coc3cc(OCc4ccc([N+](=O)[O-])cc4)ccc3c2=O)cc1	Mcl1 Bid PPI 94, Mcl1 Noxa PPI 55
O=C1N/C(=C/c2ccc(Br)cc2)C(O)=C1C=NCc1ccccc1	Mcl1 Bid PPI 53.7
O=C1C2C3C=CC(C3=C(c3ccccc3)c3ccccc3)C2C(=O)N1Cc1ccccc1 (centres undefined)	Mcl1 Noxa PPI 64.4
Cc1ccc(-c2nc(N/N=C/c3ccncc3)c3ccccc3n2)cc1	Mcl1 Bid PPI 66
Nc1ccc(Sc2ccc([N+](=O)[O-])cc2)cc1	none
COc1ccc(OCC(=O)N/N=c2\oc3c(OC)cccc3cc2C(N)=O)cc1	none
Cn1c(SCC(=O)Nc2ccc3nc(SCC(=O)N4CCCC4)sc3c2)nnc1-c1ccc(N)cc1	Mcl1 Noxa PPI 100
Clc1ccccc1CN1CCc2sccc2C1	Mcl1 Bid PPI 88
COc1cccc(N/C(N)=N/c2nc(C(F)(F)F)cc(=O)[nH]2)c1	none
CNC(=O)COC(=O)c1cc(-c2ccco2)nc2ccccc12	Mcl1 Noxa PPI 75.8 (no result: Mcl-1 Bim block)
C/C(=N\OCc1ccccc1C#N)c1cc2ccccc2o1	none
CCN1CCCc2cc(CN(CCN3CCOCC3)C(=S)Nc3ccc(OC)c(Cl)c3)ccc21	none
CC(=O)Nc1ccc(S(=O)(=O)NC2(C(F)(F)F)C(=O)Nc3c2c(=O)[nH]c(=O)n3C)cc1 (centres undefined)	none
Clc1ccc(COc2ccccn2)c(Cl)c1	none
Cc1ccc(/C=C2\SC(=S)N(C(Cc3ccccc3)C(=O)O)C2=O)cc1 (centres undefined)	none
C=CCNCCOCCOc1ccc(Cl)cc1C(C)(C)C	Mcl1 Bid PPI 57.8
O=C(Nc1cc(C(F)(F)F)ccc1N1CCOCC1)c1ccc2ccccc2n1	Mcl1 Noxa PPI 67.7
Cc1ccc(Nc2nc(-c3ccc(S(=O)(=O)N4CCOCC4)cc3)cs2)cc1Cl	m-calpain inh 60
Cc1ccc(C(=O)Oc2ccc(-c3nccc(-c4ccccn4)n3)cc2)cc1	Mcl1 Bid PPI 55.2
O=[N+]([O-])c1cccc2c3c([nH]c12)CCCC3	none (no result: Mcl-1 Bim block)
CC1=CCC[C@@H]2[C@@](C)(CC/C(C)=C/C(=O)O)[C@H](C)CC[C@@]12C	none
CCC(Oc1ccccc1)C(=O)NCc1ccc(S(N)(=O)=O)cc1 (centres undefined)	none
COc1ccc(-n2nc(C(=O)NCC(=O)NCc3ccc(F)cc3)c3ccccc3c2=O)c(OC)c1	none
CCOc1nsc(OCC)n1	Mcl1 Noxa PPI 59.3 (no result: Mcl-1 Bim block)
CCCCc1ccc(NC(=O)C2CCCO2)cc1 (centres undefined)	m-calpain inh 52.8
O=C(O)COc1ccccc1/C=N/Nc1ccc(S(=O)(=O)Nc2ccc(Cl)cc2)cc1[N+](=O)[O-]	Mcl1 Noxa PPI 72.9
COCCn1c(-c2cccc([N+](=O)[O-])c2)nc2c1c(=O)[nH]c(=O)n2Cc1ccccc1	none
CC(C)OC(=O)CSc1nnc2n1C(C)(C)Cc1ccccc1-2	none
Oc1ccc(/C=N/Nc2nc(-c3cccnc3)nc3ccccc23)c(O)c1	Mcl1 Noxa PPI 84 (no result: Mcl-1 Bim block)
COc1cccc(/C=N/Nc2snc(SC)c2C#N)c1O	Mcl1 Noxa PPI 72.3 (no result: L929 necroptosis)
Cc1ccc(C(=O)N/C(=C\c2ccc(C(C)C)cc2)C(=O)NCCCN2CCOCC2)cc1	Mcl1 Noxa PPI 51
Cc1ccccc1C(=O)Nc1ccc(C(=O)N/N=C/c2ccc(O)c(Br)c2)cc1	Mcl1 Noxa PPI 58
CCOc1ccccc1NC(=O)Nc1ccc(Br)cn1	none
CC(=O)C1=C(C)NC(SCC(N)=O)=C(C#N)C1c1cccnc1 (centres undefined)	Mcl1 Bid PPI 97
CC(CSc1nnnn1-c1ccccc1)Cn1c(N2CCN(C)CC2)nc2c1c(=O)[nH]c(=O)n2C (centres undefined)	Mcl1 Noxa PPI 52
COc1cc(S(=O)(=O)Nc2cccc(C)c2)ccc1NC(=O)c1ccncc1	Mcl1 Bid PPI 95
CCc1sc(C(=O)Nc2ccccc2N2CCOCC2)cc1C	none
O=[N+]([O-])c1ccc(-c2cc(-c3ccc(Cl)cc3)n[nH]2)cc1	Mcl1 Noxa PPI 81
Cc1nnc(NC(=O)CSc2ccc(-c3ccco3)nn2)s1	Mcl1 Noxa PPI 56
C=CCNC(=O)C1(c2ccccc2)CC1(Cl)Cl (centres undefined)	none
Cc1ccccc1OCCOc1cccc(/C=N/NC(=O)Cc2nnc(N)s2)c1	none

High-throughput results from PubChem.
